The campaign covered roughly 140,000 compounds. About 2,100 (1.5%) were called active. Rule as the data show it: active = protection mostly above about 24% (no sharp cut-off); inactive = mostly below about 26%. Many of the other results were omitted from the sample, so actives are more common in it than they were.
Assay: blockers of measles virus-induced cell death – single point, MLSMR library, absorbance, measles RdRp inhibitor project, primary screen (AID 841)
Conditions: Measles virus-infected cells, CPE protection, at 4 µM, hits give high values
With `Cc1ccc(NC(=O)c2sc3nc(N)c(C#N)cc3c2N)cc1` the protection (pct of control) was 74.1% (active).
With `CCOC(=O)c1c(NC(=S)NC(=O)c2ccco2)sc2c1CCCC2` the protection (pct of control) was 37% (inactive).
With `Cc1ccc(C(=O)/C=C/c2c(C)nn(-c3ccccc3)c2Cl)cc1` the protection (pct of control) was 60.1% (active).
In the case of `CS(=O)(=O)c1ccc2nc(NC(=O)CN3CCCCCC3)sc2c1`, the protection (pct of control) is reported as 4.57% (inactive).
For `Cc1cccc(NC(=O)/C=C/c2ccc3c(c2)OCO3)n1`, the protection (pct of control) was 46.6% (active).
In the case of `CCn1c(O)c(N=NC(=O)c2cccc(S(=O)(=O)N3CCCCC3)c2)c2ccccc21`, the protection (pct of control) is reported as 28.2% (inactive).
In the case of `Cc1ccc(S(=O)(=O)N(NC2=NS(=O)(=O)c3ccccc32)C(=O)c2ccccc2)cc1`, the protection (pct of control) is reported as 7.51% (inactive).
With `CC(=O)Nc1cccc(NC(=O)c2c(-c3ccccc3)noc2C)c1` the protection (pct of control) was 14.1% (inactive).
With `O=C(NC(CC(=O)N1CCN(c2ccccc2)CC1)c1ccccc1)c1ccccc1Cl` (centres undefined) the protection (pct of control) was 5.39% (inactive).
For `O=C(/C=C/Nc1ccccc1)c1cnc(-c2ccccc2)s1`, the protection (pct of control) was 62.4% (active).
In the case of `CCC(=O)Nc1c(S(=O)(=O)c2ccccc2)c2nc3ccccc3nc2n1Cc1ccccc1`, the protection (pct of control) is reported as 8.35% (inactive).
In the case of `CCCc1cc(-c2n[nH]c(=S)n2Cc2ccccc2)cs1`, the protection (pct of control) is reported as 18% (inactive).
For `CCN=C1S/C(=C\c2cc(Br)ccc2OCC(=O)OCC)C(=O)N1CC`, the protection (pct of control) was 4.59% (inactive).
With `CCOC(=O)N1CCN(C(=O)Cc2ccc(-n3c(=S)[nH]c4ccccc4c3=O)cc2)CC1` the protection (pct of control) was 49% (active).
With `COc1ccc(NC(=O)Nc2ccc3nc(C)c(C)nc3c2)cc1` the protection (pct of control) was 2.45% (inactive).
With `COc1cc(C)c(C(C)C)cc1S(=O)(=O)n1ccnc1` the protection (pct of control) was 24.3% (inactive).
In the case of `C=CCc1ccccc1OCC(=O)N/N=C/c1ccccc1OCC`, the protection (pct of control) is reported as 1.64% (inactive).
With `CCOc1ccc(/C=N/NC(=O)C(C)Sc2ccccn2)cc1OCC` (centres undefined) the protection (pct of control) was 3.61% (inactive).
In the case of `Cc1cc([N+](=O)[O-])c(-c2ccc(/C=N/n3cnnc3)o2)cc1Cl`, the protection (pct of control) is reported as 33.8% (inactive).
In the case of `COc1cc(/C=C/C(=O)OCC(=O)Nc2cccc(Oc3ccccc3)c2)ccc1O`, the protection (pct of control) is reported as 11.5% (inactive).
In the case of `CCOC(=O)c1c(-c2cccc(C)c2)csc1NC(=O)c1c(-c2ccccc2)noc1C`, the protection (pct of control) is reported as 54.7% (active).
With `Cc1nc(-c2ccccc2)cn2c1nc1ccccc12` the protection (pct of control) was 23.6% (inactive).
For `CSCc1cc(N(C)C)nc(SCc2ccc(Cl)cc2Cl)n1`, the protection (pct of control) was 3.22% (inactive).
With `O=C(CN1CCCCC1)N1c2ccccc2Sc2ccc(C(F)(F)F)cc21` the protection (pct of control) was 5.95% (inactive).
For `Cn1c2c(c(=O)n(C)c1=O)C1c3ccccc3OCC1C(C)(C)O2` (centres undefined), the protection (pct of control) was 12.9% (inactive).
With `O=C(CNC(=O)C(c1ccccc1)c1ccccc1)N/N=C\c1ccc2c(c1)OCO2` the protection (pct of control) was 17.5% (inactive).
In the case of `O=C(NC(=S)Nc1cc(C(F)(F)F)ccc1N1CCOCC1)c1ccc(-c2cccc(Cl)c2)o1`, the protection (pct of control) is reported as 1.76% (inactive).
In the case of `CCCCC(=O)N(c1ccc(OC)cc1)C1C=CS(=O)(=O)C1` (centres undefined), the protection (pct of control) is reported as 43.6% (active).
In the case of `COC(=O)c1ccc(C(=O)OC)c(NC(=S)N2CCCCC2)c1`, the protection (pct of control) is reported as 5.41% (inactive).
In the case of `Cc1ccccc1C(CC(=O)c1cccs1)C(C#N)C#N` (centres undefined), the protection (pct of control) is reported as 1.36% (inactive).
For `CN(CCCC(=O)Nc1nccs1)S(=O)(=O)c1ccc(Cl)cc1`, the protection (pct of control) was 15.3% (inactive).
For `C/C(CC(=O)Nc1cccc(F)c1)=N\NC(=O)C(=O)NC1CCCCC1`, the protection (pct of control) was 2.76% (inactive).
For `N#CCSc1nc2c(c(=O)n1Cc1ccccc1)C1(CCCC1)Cc1ccccc1-2`, the protection (pct of control) was 1.58% (inactive).
For `CCCN(CCC)c1c([N+](=O)[O-])c(=O)oc2ccccc12`, the protection (pct of control) was 2.94% (inactive).
For `Cc1ccnc(NC(=O)Cn2ccc([N+](=O)[O-])n2)c1`, the protection (pct of control) was 6.33% (inactive).
In the case of `CS(=O)(=O)c1ccc2nc(NC(=O)C3C4C=CC(C4)C3C(=O)O)sc2c1` (centres undefined), the protection (pct of control) is reported as 18.3% (inactive).
For `CN(C)/C(=N\OC(=O)c1ccccc1)c1nonc1N`, the protection (pct of control) was 10.6% (inactive).
For `Cc1ccc(Cn2ccc(NC(=O)c3cc(C(C)C)on3)n2)cc1`, the protection (pct of control) was 10.8% (inactive).
With `COc1cc(Cl)c(C)cc1NC(=O)CSc1nnc(-c2cccnc2)n1Cc1ccco1` the protection (pct of control) was 6.16% (inactive).
With `CCCCCCCCC(=O)NCCOc1ccccc1` the protection (pct of control) was 6.49% (inactive).
With `CCOCCCNC(=O)C(NC(=O)CNC(=O)c1ccccc1)c1ccc(C)cc1` (centres undefined) the protection (pct of control) was 7.37% (inactive).
In the case of `CC1(C)CC(=O)C(C=NCc2cccnc2)=C(O)C1`, the protection (pct of control) is reported as 2.03% (inactive).
In the case of `O=C(COc1ccc(/C=N/NC(=O)c2ccc(O)cc2)cc1)Nc1ccc([N+](=O)[O-])cc1`, the protection (pct of control) is reported as 40.1% (active).
With `c1n[nH]c(NCc2ccc3c(c2)OCO3)n1` the protection (pct of control) was 47.6% (active).
For `CCCCOc1ccc(C(=O)NN2CCN(C)CC2)cc1`, the protection (pct of control) was 24.4% (inactive).
For `CONc1nc2nonc2nc1NOC`, the protection (pct of control) was 8.78% (inactive).
With `CC(C)(C)NC(=O)CN(Cc1cccs1)C(=O)CNS(=O)(=O)c1ccccc1` the protection (pct of control) was 4.11% (inactive).
With `CC(=O)N1C(C)c2ccccc2C(C)(C)CC12CCCCC2` (centres undefined) the protection (pct of control) was 1.83% (inactive).
In the case of `Cc1cc(C)c(NC(=O)CS(=O)CC(=O)Nc2cccnc2)c(C)c1` (centres undefined), the protection (pct of control) is reported as 56.7% (active).
In the case of `COc1ccc(S(=O)(=O)N2CCCC2)c(C)c1C`, the protection (pct of control) is reported as 7.99% (inactive).
In the case of `CCOCCCNC(=O)C(NC(=O)c1ccc(=O)[nH]c1)c1ccc(C)cc1` (centres undefined), the protection (pct of control) is reported as 6.13% (inactive).
In the case of `Cc1ccccc1CSc1nnc(Cn2c(=O)sc3ccccc32)n1C`, the protection (pct of control) is reported as 42.8% (active).
With `O=C(C/C(=N\NC(=O)c1ccccc1Br)C(F)(F)F)c1cccs1` the protection (pct of control) was 9.78% (inactive).
In the case of `CCCCOc1ccc(NC(=O)[C@@H]2CCCN2C(=O)C2CCN(S(=O)(=O)c3ccc(C)cc3)CC2)cc1`, the protection (pct of control) is reported as 12.8% (inactive).
For `COc1ccc(CN2C(=O)CC(Cc3ccc(C)cc3)C2=O)cc1OC` (centres undefined), the protection (pct of control) was 7.23% (inactive).
In the case of `Cc1cc(Cl)ccc1OCCCC(=O)NCc1ccncc1`, the protection (pct of control) is reported as 6.27% (inactive).
With `CCNC(=S)N1CCN(c2ncccn2)CC1` the protection (pct of control) was 20.9% (active).
In the case of `S=c1[nH]nc(-c2ccccc2)n1/N=C/c1c[nH]c2ccccc12`, the protection (pct of control) is reported as 2.43% (inactive).
With `Cc1noc(/C=C/c2ccco2)c1S(=O)(=O)N1CCC(C(=O)Nc2ccc(Cl)cn2)CC1` the protection (pct of control) was 7.95% (inactive).
For `CCn1c(C(C)NC(=O)c2ccc(C)cc2)n[nH]c1=S` (centres undefined), the protection (pct of control) was 13.2% (inactive).
With `CN1CCN(S(=O)(=O)c2ccc(NC(=O)c3ccco3)cc2)CC1` the protection (pct of control) was 12.2% (inactive).
In the case of `Cc1ccc(/C=N\n2c(-c3ccccc3)n[nH]c2=S)s1`, the protection (pct of control) is reported as 8.39% (inactive).
In the case of `CC(=O)c1sc2nc(SCC(=O)N3CCCCC3)[nH]c(=O)c2c1C`, the protection (pct of control) is reported as 61.4% (active).
With `Cc1ccc(-c2nc3ccccc3[nH]2)cc1N` the protection (pct of control) was 6.87% (inactive).
For `O=C1CCCC2=C1C(c1ccccc1)n1c(s/c(=C/c3cccc(F)c3)c1=O)=N2` (centres undefined), the protection (pct of control) was 48.1% (active).
With `CCOc1ccc(Nc2nc(Cc3nnc(SCC(=O)NC4CCCC4)n3C)cs2)cc1` the protection (pct of control) was 4.14% (inactive).
For `CCCCN1C(=O)CCC(C(=O)O)C1c1ccc(OC)cc1` (centres undefined), the protection (pct of control) was 18.6% (inactive).
With `CCOc1ccc2nc(C(=O)N3CCCC(C)C3)sc2c1` (centres undefined) the protection (pct of control) was 14.9% (inactive).
In the case of `CCCc1cc(=O)[nH]c(SCc2ccc(C#N)cc2)n1`, the protection (pct of control) is reported as 2.18% (inactive).
For `O=C(Cn1c(=O)n(Cc2ccco2)c(=O)c2ccccc21)NCC1CCCO1` (centres undefined), the protection (pct of control) was 42.5% (active).
With `N#Cc1c(-c2ccc(F)cc2)cc(C2CC2)nc1SCC(=O)c1cccs1` the protection (pct of control) was 17.3% (inactive).
In the case of `CC(=O)N1CCN(CCN=CC2=C(O)CC(C)(C)CC2=O)CC1`, the protection (pct of control) is reported as 2.75% (inactive).
For `CCCC(=O)N1c2ccc(-c3csc(N)n3)cc2CC1C` (centres undefined), the protection (pct of control) was 79.2% (active).
For `Cc1cccc(NC(=O)COc2ccc(Br)cc2C)n1`, the protection (pct of control) was 6.52% (inactive).
In the case of `COc1ccc(CCNC(=O)COC(=O)C2CCCCC2)cc1`, the protection (pct of control) is reported as 7.59% (inactive).
In the case of `O=C(O)c1ccc2c(c1)C(=O)N(NC(=O)c1ccc(O)cc1)C2=O`, the protection (pct of control) is reported as 16.8% (inactive).
In the case of `Cn1cnc(C(F)(F)F)c1-c1ccc([N+](=O)[O-])cc1`, the protection (pct of control) is reported as 14.3% (inactive).
In the case of `COc1cc(/C=N/O)ccc1OCc1ccc([N+](=O)[O-])cc1`, the protection (pct of control) is reported as 30% (inactive).
In the case of `O=[N+]([O-])c1ccccc1SNc1ccccn1`, the protection (pct of control) is reported as 4.84% (inactive).
In the case of `CCCc1cc(=O)[nH]c(SCC(=O)OCc2ccccc2)n1`, the protection (pct of control) is reported as 13.7% (inactive).
With `COc1cccc2c1OCC1COc3c(c(=O)n(C)c(=O)n3C)C21` (centres undefined) the protection (pct of control) was 23.9% (inactive).
For `COc1ccccc1NC(=O)CSc1nc2sc(C)c(C)c2c(=O)n1Cc1ccco1`, the protection (pct of control) was 48.9% (active).
In the case of `C=CCn1c(-c2ccc3[nH]c(C)c(C)c3c2)n[nH]c1=S`, the protection (pct of control) is reported as 41.1% (active).
With `COc1ccc(C(F)(F)F)cc1N/C=C\c1nnnn1-c1ccc(C)cc1` the protection (pct of control) was 30.4% (active).
With `Nc1nc(NC(=O)/C=C/c2ccccc2)nn1-c1ccccc1` the protection (pct of control) was 3.85% (inactive).
In the case of `CCn1cc(CNC(=O)c2cc([N+](=O)[O-])c(C)c([N+](=O)[O-])c2)cn1`, the protection (pct of control) is reported as 3.52% (inactive).
In the case of `O=C(CN1C(=O)c2cccc3cccc(c23)C1=O)N1CCCCC1`, the protection (pct of control) is reported as 4.32% (inactive).
With `COc1ccc(NC(=O)CN(Cc2ccccc2)S(C)(=O)=O)cc1OC` the protection (pct of control) was 34.5% (inactive).
With `COC(=O)[C@H]1Cc2cnoc2C[C@]1(C)C(=O)O` the protection (pct of control) was 8.42% (inactive).
For `CC(C)(C)c1ccc(NC(=O)COC(=O)CCc2nc3ccccc3c(=O)[nH]2)cc1`, the protection (pct of control) was 4.79% (inactive).
In the case of `Cc1cc(NC(=O)CSc2nnc(-c3ccc(Cl)s3)o2)no1`, the protection (pct of control) is reported as 86.1% (active).
In the case of `CSCc1cc(N2CCOCC2)nc(SCc2ccc(Cl)cc2Cl)n1`, the protection (pct of control) is reported as 71.8% (active).
In the case of `CC(NC(=O)CSc1nc2c(cc1C#N)CN(C)CC2)c1ccccc1` (centres undefined), the protection (pct of control) is reported as 48.7% (active).
With `O=S(=O)(c1ccc(F)cc1)N1CCN(C(=S)NCc2ccco2)CC1` the protection (pct of control) was 18.5% (inactive).
